Assay results reported in PubChem BioAssay (EPA / NIEHS).
Activity calls are given as the source filed them. Rule for the calls: active = hit-call score of the fitted dose curve at least 0.9, where 1 is the maximum; inactive = score below 0.9.

Legend:
[1] = BSK_hDFCGF_SRB: Viability Assessment in the BioMAP Diversity Plus: hDFCGF Assay (AID 2283061); details: primary human foreskin fibroblasts;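 note: cells exposed to compound for 24 h before the read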
Summary of the method: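 Cells were dosed with test chemical, cultured 24 h, fixed with 10% TCA, then stained with 0.1% SRB and read at 560 nm. The fibroblasts were human foreskin primary cells, and DMSO served as baseline.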

[2] = read-out: TIMP metallopeptidase inhibitor 1 (TIMP1), TIMP1 (gene 7076); assay: BSK_hDFCGF_TIMP1: BioMAP Diversity Plus: hDFCGF Assay for TIMP metallopeptidase inhibitor 1 (TIMP1) Biomarker Activity (AID 2283062); details: primary human foreskin fibroblasts; actives raise or lower the signal
Summary of the method: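 Fibroblasts from human foreskin are treated with test chemical and harvested at 24 h. TIMP-1 is quantified by ELISA, and gain or loss of signal is scored against DMSO.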

[3] = read-out: Monokine induced gamma interferon (MIG), CXCL9 (gene 4283); assay: BSK_hDFCGF_MIG: BioMAP Diversity Plus: hDFCGF Assay for Monokine induced gamma interferon (MIG) Biomarker Activity (AID 2283063); details: primary human foreskin fibroblasts; actives raise or lower the signal
Summary of the method: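 MIG signal, determined by ELISA, reflects 24 h chemical exposure of human skin primary fibroblasts. DMSO serves as negative control and baseline.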

[4] = read-out: Matrix Metallopeptidase 1 (MMP1), MMP1 (gene 4312); assay: BSK_hDFCGF_MMP1: BioMAP Diversity Plus: hDFCGF Assay for Matrix Metallopeptidase 1 (MMP1) Biomarker Activity (AID 2283064); details: primary human foreskin fibroblasts; actives raise or lower the signal
Summary of the method: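 Primary human foreskin fibroblasts exposed to chemicals for 24 h; MMP1 measured by ELISA. Cytotoxicity tracked by SRB staining in parallel cultures; bidirectional fit relative to DMSO.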

[5] = read-out: Vascular cell adhesion molecule 1 (VCAM1), VCAM1 (gene 7412); assay: BSK_hDFCGF_VCAM1: BioMAP Diversity Plus: hDFCGF Assay for Vascular cell adhesion molecule 1 (VCAM1) Biomarker Activity (AID 2283065); details: primary human foreskin fibroblasts; actives raise or lower the signal
Summary of the method: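 Cells are dosed, cultured for 24 h, then VCAM-1 is quantified by ELISA; signal increases and decreases are both fitted relative to DMSO.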

[6] = read-out: Plasminogen activator inhibitor-1 (PAI1), SERPINE1 (gene 5054); assay: BSK_hDFCGF_PAI1: BioMAP Diversity Plus: hDFCGF Assay for Plasminogen activator inhibitor-1 (PAI1) Biomarker Activity (AID 2283066); details: primary human foreskin fibroblasts; actives raise or lower the signal
Summary of the method: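 Human foreskin fibroblast primary cells, 24 h chemical exposure; PAI-1 measured by ELISA. Bidirectional fitting relative to DMSO; parallel cultures stained with SRB for total protein to flag overt cytotoxicity.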

[7] = read-out: Intercellular Adhesion Molecule 1 (ICAM1), ICAM1 (gene 3383); assay: BSK_KF3CT_ICAM1: BioMAP Diversity Plus: KF3CT Assay for Intercellular Adhesion Molecule 1 (ICAM1) Biomarker Activity (AID 2283067); details: primary human keratinocytes with fibroblasts; actives raise or lower the signal
Summary of the method: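 Dose the keratinocyte/fibroblast co-culture, wait 24 h, measure ICAM-1 by ELISA, then fit increases or decreases against DMSO. Cytotoxicity is checked in parallel cultures by SRB total-protein staining.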

[8] = read-out: Interferon-gamma inducible Protein 10 (IP10), CXCL10 (gene 3627); assay: BSK_KF3CT_IP10: BioMAP Diversity Plus: KF3CT Assay for Interferon-gamma inducible Protein 10 (IP10) Biomarker Activity (AID 2283068); details: primary human keratinocytes with fibroblasts; actives raise or lower the signal
Summary of the method: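 KF3CT co-culture (keratinocytes + foreskin fibroblasts), 24 h compound, IP-10 by ELISA; bidirectional fit vs DMSO baseline.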

[9] = BSK_KF3CT_SRB: Viability Assessment in the BioMAP Diversity Plus: KF3CT Assay (AID 2283069); details: primary human keratinocytes with fibroblasts;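 note: fitted for both signal gain and loss against DMSO baseline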
Summary of the method: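 Human keratinocyte and foreskin fibroblast co-culture exposed to chemical for 24 h. Total protein measured in parallel cultures by 0.1% sulforhodamine B staining after 10% TCA fixation, read at 560 nm; bidirectional fit relative to DMSO.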

[10] = read-out: Interleukin-1 alpha (IL1a), IL1A (gene 3552); assay: BSK_KF3CT_IL1a: BioMAP Diversity Plus: KF3CT Assay for Interleukin-1 alpha (IL1a) Biomarker Activity (AID 2283070); details: primary human keratinocytes with fibroblasts; actives raise or lower the signal
Summary of the method: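 Primary human keratinocyte plus foreskin fibroblast co-culture, dosed and measured at 24 h in 96-well plates. IL-1a level quantified by ELISA; bidirectional fit relative to DMSO.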

[11] = read-out: TIMP metallopeptidase inhibitor 2 (TIMP2), TIMP2 (gene 7077); assay: BSK_KF3CT_TIMP2: BioMAP Diversity Plus: KF3CT Assay for TIMP metallopeptidase inhibitor 2 (TIMP2) Biomarker Activity (AID 2283071); details: primary human keratinocytes with fibroblasts; actives raise or lower the signal
Summary of the method: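 Co-culture of human primary keratinocytes and foreskin fibroblasts, measured 24 h after chemical dosing. TIMP-2 quantified by ELISA and fitted in both directions relative to DMSO. Cytotoxicity checked in parallel cultures by SRB total-protein staining.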

[12] = read-out: C-C motif chemokine 2 (Homo sapiens) (UniProt P13500); assay: BSK_KF3CT_MCP1: BioMAP Diversity Plus: KF3CT Assay for Monocyte Chemoattractant Protein 1 (MCP1/CCL2) Biomarker Activity (AID 2283073); details: primary human keratinocytes with fibroblasts; actives raise or lower the signal
Summary of the method: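 Keratinocytes and foreskin fibroblasts were co-cultured, dosed with chemical, and sampled 24 h later. MCP-1 was quantified by ELISA, and the endpoint was analyzed with bidirectional fitting using DMSO as negative control.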

[13] = read-out: Matrix Metallopeptidase 9 (MMP9), MMP9 (gene 4318); assay: BSK_KF3CT_MMP9: BioMAP Diversity Plus: KF3CT Assay for Matrix Metallopeptidase 9 (MMP9) Biomarker Activity (AID 2283074); details: primary human keratinocytes with fibroblasts; actives raise or lower the signal
Summary of the method: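 Human keratinocyte and foreskin fibroblast co-culture exposed to chemicals for 24 h; MMP9 biomarker measured by ELISA, bidirectional fitting relative to DMSO; cytotoxicity tracked by SRB total protein staining in parallel cultures.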

[14] = read-out: urokinase plasminogen activator (uPA), PLAU (gene 5328); assay: BSK_KF3CT_uPA: BioMAP Diversity Plus: KF3CT Assay for urokinase plasminogen activator (uPA) Biomarker Activity (AID 2283075); details: primary human keratinocytes with fibroblasts; actives raise or lower the signal
Summary of the method: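 Primary human keratinocyte/foreskin fibroblast co-culture exposed to chemical; uPA measured by ELISA at 24 h. Bidirectional fit versus DMSO, with parallel SRB total-protein staining for cytotoxicity.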

CD40, CD40 (gene 958) = assay: BSK_LPS_CD40: BioMAP Diversity Plus: LPS Assay for CD40 Biomarker Activity (AID 2283076); details: primary human HUVEC with PBMC; actives raise or lower the signal
Summary of the method: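 CD40 signal, measured by ELISA, is fitted in both directions relative to DMSO vehicle. The system is an LPS-driven human vascular primary co-culture of endothelial cells and PBMC, sampled 24 h after compound addition.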

[15] = read-out: E-selectin (Homo sapiens) (UniProt P16581); assay: BSK_LPS_Eselectin: BioMAP Diversity Plus: LPS Assay for Eselectin Biomarker Activity (AID 2283077); details: primary human HUVEC with PBMC; actives raise or lower the signal
Summary of the method: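 Signal of E-selectin, detected by ELISA, served as the endpoint; cells were umbilical vein endothelium with PBMC, read 24 h after treatment. DMSO defined baseline, and both increases and decreases were fitted.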

[16] = read-out: Interleukin-8 (IL8), CXCL8 (gene 3576); assay: BSK_LPS_IL8: BioMAP Diversity Plus: LPS Assay for Interleukin-8 (IL8) Biomarker Activity (AID 2283078); details: primary human HUVEC with PBMC; actives raise or lower the signal
Summary of the method: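 Endothelial cells and PBMC from human donors are co-cultured, treated with chemicals and LPS, then assayed for IL-8 by ELISA after 24 h. Parallel SRB staining (0.1% SRB after 10% TCA fixation, 560 nm) flags cytotoxicity.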

[17] = BSK_LPS_SRB: Viability Assessment in the BioMAP Diversity Plus: LPS Assay (AID 2283079); details: primary human HUVEC with PBMC;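 note: total protein by sulforhodamine B absorbance as a cytotoxicity measure; measured one day after compound addition; fitted in both directions against DMSO so loss or gain of signal counts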
Summary of the method: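 Overt cytotoxicity was gauged by sulforhodamine B total-protein staining in a primary human vascular endothelial and mononuclear cell co-culture 24 h post-dosing. Activity was fitted in both directions relative to DMSO.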

[18] = read-out: Interleukin-1 alpha (IL1a), IL1A (gene 3552); assay: BSK_LPS_IL1a: BioMAP Diversity Plus: LPS Assay for Interleukin-1 alpha (IL1a) Biomarker Activity (AID 2283080); details: primary human HUVEC with PBMC; actives raise or lower the signal
Summary of the method: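 Measured: IL-1 alpha via ELISA at 24 h in LPS-activated human umbilical vein endothelium–PBMC co-culture. Baseline: DMSO, bidirectional fitting.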

[19] = read-out: Transforming growth factor beta 1 (TGFb1), TGFB1 (gene 7040); assay: BSK_KF3CT_TGFb1: BioMAP Diversity Plus: KF3CT Assay for Transforming growth factor beta 1 (TGFb1) Biomarker Activity (AID 2283072); details: primary human keratinocytes with fibroblasts; actives raise or lower the signal
Summary of the method: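 Human keratinocyte/foreskin fibroblast co-culture; TGF-b1 measured by ELISA 24 h after dosing, fitted bidirectionally versus DMSO. Cytotoxicity checked in parallel cultures by total protein (SRB staining, 560 nm).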

Measured: outcome

E-selectin (Homo sapiens), sequence (P16581 whole entry, looked up): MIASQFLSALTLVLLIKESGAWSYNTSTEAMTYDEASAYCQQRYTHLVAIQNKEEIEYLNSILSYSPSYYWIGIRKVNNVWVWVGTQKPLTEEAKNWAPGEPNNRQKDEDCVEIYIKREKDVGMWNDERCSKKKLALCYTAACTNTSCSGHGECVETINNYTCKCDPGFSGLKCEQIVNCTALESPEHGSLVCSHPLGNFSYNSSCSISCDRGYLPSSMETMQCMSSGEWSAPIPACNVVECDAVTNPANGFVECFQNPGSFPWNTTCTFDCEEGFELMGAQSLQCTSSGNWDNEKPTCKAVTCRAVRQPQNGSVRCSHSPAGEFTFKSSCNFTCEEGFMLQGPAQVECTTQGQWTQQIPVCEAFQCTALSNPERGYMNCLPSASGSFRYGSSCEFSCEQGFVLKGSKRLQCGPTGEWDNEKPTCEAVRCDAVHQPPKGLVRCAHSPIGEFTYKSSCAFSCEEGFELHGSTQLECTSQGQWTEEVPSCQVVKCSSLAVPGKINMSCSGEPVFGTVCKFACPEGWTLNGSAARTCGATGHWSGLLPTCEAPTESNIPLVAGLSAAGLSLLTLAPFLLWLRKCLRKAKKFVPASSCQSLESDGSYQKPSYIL

FC(F)(F)COC(OCC(F)(F)F)OCC(F)(F)F
not listed: [19]
inactive: all other assays above

C=CN1CCCC1=O
not listed: [16]
inactive: all other assays above

FC(F)C(F)(F)COCC1CO1 (stereo unspecified)
not listed: [19]
inactive: all other assays above

CCCCCCCCN(C)C
not listed: [19]
inactive: all other assays above
